PostGolgi yeast: growth inhibition of a yeast mutant, post-Golgi transport screen; inhibition, % at 10 µM; 0.9% of 98,000 active; post-Golgi transport phenotypic cell assay;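 also: yeast cells grown in 1536-well plates; yeast grown about 18 h at 30C before absorbance read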
CYP2C9 activ: increases human cytochrome P450 2C9 activity; 1.4% of 96,000 active; activation factor at 5 µM; recombinant CYP2C9, luciferin-H conversion, luminescence; stronger effect = higher value; factor 1 = untreated enzyme, 0 = blocked;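 active = activation factor of 2 or more for CYP2C9 at a 5 µM dose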
Target sequence (P11712 whole entry, looked up): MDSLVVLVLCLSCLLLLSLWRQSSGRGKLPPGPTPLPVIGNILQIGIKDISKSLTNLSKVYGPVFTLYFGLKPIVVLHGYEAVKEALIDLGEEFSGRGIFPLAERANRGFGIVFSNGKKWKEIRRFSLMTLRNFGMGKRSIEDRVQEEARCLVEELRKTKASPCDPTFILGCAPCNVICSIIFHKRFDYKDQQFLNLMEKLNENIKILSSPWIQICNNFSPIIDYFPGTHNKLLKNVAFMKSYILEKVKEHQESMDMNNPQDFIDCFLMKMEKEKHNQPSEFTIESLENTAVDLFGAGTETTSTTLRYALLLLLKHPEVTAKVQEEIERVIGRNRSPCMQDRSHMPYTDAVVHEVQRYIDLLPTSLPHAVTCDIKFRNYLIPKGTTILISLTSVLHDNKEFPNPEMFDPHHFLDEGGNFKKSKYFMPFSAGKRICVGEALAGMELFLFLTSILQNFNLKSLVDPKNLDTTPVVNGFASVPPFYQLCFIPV
CYP2C19 inh: inhibitors of human CYP2C19. P33261. CYP2C19 Supersomes, luciferin-H EGE luminescence, 30 min. inhibition, % at 5 µM. 21% of 96,000 active;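 active = CYP2C19 inhibition above a set limit at 5 µM in the primary screen, cut at about 50% in these data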
PostGolgi ctrl: yeast control strain growth, post-Golgi counter-screen; efflux-deficient yeast background strain, growth absorbance A615, 16 h; inhibition, % at 10 µM; 5% of 98,000 active; AID 738
CYP2C19 act: increases human CYP2C19 enzyme activity; activation factor at 5 µM; recombinant CYP2C19, luciferin-H EGE luminescence; stronger effect = higher value; 0 = fully inhibited enzyme, 1 = untreated enzyme; P33261; 96,000 tested, under 10 active;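 active = activation factor of at least 2 at 5 µM in the primary screen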
CYP2C9 inhib: human CYP2C9 inhibition | P11712 | CYP2C9 Supersomes, luciferin-H conversion, luminescence | inhibition, % at 5 µM | 20% of 96,000 active;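 active = blocking of liver enzyme CYP2C9 beyond about 50% at 5 µM, limit read from the data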
A number is an active result; i = inactive; nt = no result shown. This is a sample that favours compounds with a hit; in the whole collection about 32% have one here. Rule as the data show it, unless noted: active = inhibition above about 30%; inactive = the rest.

SMILES	PostGolgi yeast	CYP2C9 activ	CYP2C19 inh	PostGolgi ctrl	CYP2C19 act	CYP2C9 inhib
CCN1CCN(C(=O)C2CCN(C(=O)c3cc4sccc4n3CC)CC2)CC1	i	i	i	i	i	i
CSC(=NS(=O)(=O)c1ccccc1)SC	i	i	i	i	i	i
CCOC(=O)c1c(NC(=O)c2noc3c2CCCC3)sc(C)c1C	i	i	i	i	i	i
Cc1ccc(CS(=O)(=O)CCC(=O)NCCCN2CCCC2)cc1	i	i	i	i	i	i
Cc1cc(F)ccc1NCc1ccncc1	i	i	82	i	i	62
O=C(Nc1ccccc1C(=O)N1CCN(Cc2ccccc2)CC1)c1ccccn1	i	i	85	i	i	67
CCOC(=O)Nc1oc2ccccc2c(=O)c1CN1CCOCC1	i	i	i	i	i	i
NC(=O)C1(N2CCCCC2)CCN(c2nc(-c3ccc(Br)cc3)cs2)CC1	i	i	i	60.4	i	i
COc1ccc(Cc2nnc(NS(C)(=O)=O)s2)cc1	i	i	i	i	i	i
CCC(C)NC(=O)CCc1c(C)nc2nc(-c3cc(OC)cc(OC)c3)nn2c1C (configuration not stated)	i	i	i	i	i	i
Cc1nc2nc(-c3cccs3)cn2nc1C	i	i	62	i	i	i
CCOC(=O)c1c(-c2cccs2)csc1NC(=O)COC(=O)c1c(C)noc1C	i	i	i	i	i	87
COC(=O)CC(NC(=O)c1ccc(C)cc1)c1ccccc1 (configuration not stated)	i	i	69	i	i	i
CCCCNCc1cc(OCC)c(OCC(N)=O)cc1Br	i	i	i	i	i	i
CCC(CC)C(=O)Nc1cc(OC)c(OC)cc1C(=O)O	i	i	i	i	i	i
Cc1ccc(CSc2nnc(-c3ccc(S(=O)(=O)N4CCCC4)cc3)o2)cc1	i	i	i	i	i	i
CCc1c(C)nc2cc(-c3ccc(OC)c(OC)c3)nn2c1N1CCC(C)CC1	i	i	i	i	i	i
COCc1nnc(NC(=O)CC(c2ccccc2)c2ccccc2)s1	i	i	i	i	i	i
Cc1nc(COC(=O)c2ccc(S(=O)(=O)N3CCCC3)cc2)cs1	i	i	i	i	i	90
CCCCOC(=O)C1=C(C)Nc2ncnn2C1c1cc(OC)ccc1OC (configuration not stated)	i	i	i	i	i	58.4
COc1ccccc1-n1c(SCC(=O)N2CCCC2)nc2cccnc21	i	i	i	i	i	i
CC(C)n1nnnc1SCC(=O)Nc1ccccc1N1CCOCC1	nt	i	56	nt	i	i
COc1ccc(NC(=O)CSc2nnc(-c3ccncc3)n2CC2CCCO2)c(OC)c1 (configuration not stated)	i	i	60	i	i	i
CC(C)CNS(=O)(=O)c1ccc(CCC(=O)NCc2cccnc2)cc1	i	i	i	i	i	i
CCOC(=O)C1=C(C)NC(=O)NC1c1ccc(Br)s1 (configuration not stated)	i	i	78.2	i	i	i
SMILES	PostGolgi yeast	CYP2C9 activ	CYP2C19 inh	PostGolgi ctrl	CYP2C19 act	CYP2C9 inhib
COC(=O)c1c(C)oc2ccc(OC(=O)N3CCOCC3)cc12	i	i	i	i	i	i
COc1ccc(CNC(=O)Nc2ccc(OC)cc2)cc1	i	i	59.0	i	i	i
CCOc1ccccc1Nc1nc2ccccc2[nH]1	i	i	i	i	i	i
Cc1nn(C)c(C)c1S(=O)(=O)N(CC(=O)Nc1nccs1)c1ccc(C(C)C)cc1	i	nt	nt	i	nt	nt
Cc1cccc(N=C2NC(=O)/C(=C3/C(=O)N(C)c4ccccc43)S2)c1C	i	i	50.5	i	i	92.9
CSc1ccc(-c2nc3cnccn3c2Nc2ccc3c(c2)OCO3)cc1	i	i	96	i	i	88
CC(C)NC(=O)c1onc(CSc2ccc(C(C)C)cc2)c1C(=O)O	i	i	i	i	i	91
CCCCCSc1nc(N2CCOCC2)c2c(c1C#N)CC(C)(C)OC2	i	i	i	i	i	83
CCCC(=O)NCCc1ccc(F)cc1	i	i	i	i	i	i
Cc1c(NC(=O)c2ccccc2N(C)S(=O)(=O)c2ccccc2)c(=O)n(-c2ccccc2)n1C	i	i	i	i	i	i
Cc1cccc(-n2ncc3c(N4CC(C)CC(C)C4)ncnc32)c1 (configuration not stated)	i	i	i	33.0	i	81.1
CCn1c2ccccc2c2nnc(SCc3ccccc3)nc21	i	i	i	61.2	i	i
CCc1ccc(NC(=O)N(CCN2CCOCC2)Cc2ccc3c(c2)CCCN3CC)cc1	i	i	i	i	i	i
Cn1c(/C(C#N)=C/C2CC=CCC2)nc2ccccc21 (configuration not stated)	i	i	58	i	i	i
CCCCCCC(=O)NN1CCN(C)CC1	i	i	i	i	i	i
O=S(=O)(c1ccc(OCC(O)CN2CCN(c3ccccc3O)CC2)cc1)N1CCOCC1 (configuration not stated)	i	i	i	45	i	54
O=S(=O)(c1ccc(OCC(O)CN2CCN(c3ccccc3)CC2)cc1)N1CCOCC1 (configuration not stated)	i	i	64	i	i	i
CCOc1ccc(N(C(C)C(=O)NC(C)CC)S(C)(=O)=O)cc1 (configuration not stated)	i	i	i	i	i	i
Cc1cc(NCCCn2ccnc2)n2nc(C)c(-c3ccc(Cl)cc3)c2n1	i	i	90	i	i	89
CCC(=O)Nc1ccc(/C(C)=N\NS(=O)(=O)c2ccc(C)cc2)cc1	i	i	i	i	i	61.4
Cc1ccc(C)n1NC(=O)c1ccc(O)cc1	i	i	i	i	i	i
CC(C)(C)c1ccc(OCC(=O)NCc2ccco2)c(Br)c1	i	i	i	i	i	76
CC1(C)Cc2noc(N)c2C(C)(C)N1OC(=O)c1cccs1	i	i	98	i	i	83
CCCN(CC1CC1)C(=O)Nc1ccccc1C	i	i	i	i	i	i
Cc1ccc(-n2c(-c3c(-c4ccccc4)noc3C)n[nH]c2=S)cc1	i	i	62	i	i	68
CCN(CC)Cc1c[nH]c2c(C(=O)OC)cccc12	i	nt	nt	i	nt	nt
COc1ccc(N(CC(=O)NC2CCCC2)C(=O)c2ccc(N3CCCCC3)nc2)cc1	i	i	i	i	i	78

Source: PubChem BioAssay
